# Laboratory results: the supplement of paper PMC12282887
# ± gives the standard deviation of the averaged measurements.
# Columns and labels:
# Test in all cases: promoter activity interaction Z-score (Lux/OD deviation from empty-vector control); higher = stronger promoter induction by the compound
# [1] = test system: E. coli BW25113 acrABp lux reporter
# Procedure, shortened: (§1)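 At 37°C, E. coli BW25113 reporter cultures in 40 µl LB Lennox in 384-well plates were read for OD600 and luminescence every 30 min for 12 h. Windows were 0–8 h for wild type and 1–9 h for deletion strains, and wells under 10% of the median growth value were removed. The score is the Z-transformed residual of growth-normalised luminescence against a control fit.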
# [2] = test system: E. coli BW25113 marRABp lux reporter
# Procedure, shortened: as §1
# [3] = test system: E. coli BW25113 micFp lux reporter
# Procedure, shortened: as §1
# [4] = test system: E. coli BW25113 ompFp lux reporter
# Procedure, shortened: as §1
# [5] = test system: E. coli BW25113 robp lux reporter
# Procedure, shortened: as §1
# [6] = test system: E. coli BW25113 soxSp lux reporter
# Procedure, shortened: as §1
# [7] = test system: E. coli BW25113 tolCp lux reporter
# Procedure, shortened: as §1
# [8] = 0.62 µg/ml, genetic background: wild type
# [9] = 0.62 µg/ml, genetic background: ΔmarA
# [10] = 0.62 µg/ml, genetic background: Δrob
# [11] = 0.62 µg/ml, genetic background: ΔsoxS
# [12] = 1.2 µg/ml, genetic background: wild type
# [13] = 1.2 µg/ml, genetic background: ΔmarA
# [14] = 1.2 µg/ml, genetic background: Δrob
# [15] = 1.2 µg/ml, genetic background: ΔsoxS
# [16] = 2.5 µg/ml, genetic background: wild type
# [17] = 2.5 µg/ml, genetic background: ΔmarA
# [18] = 2.5 µg/ml, genetic background: Δrob
# [19] = 2.5 µg/ml, genetic background: ΔsoxS
# [20] = 5 µg/ml, genetic background: wild type
# [21] = 5 µg/ml, genetic background: ΔmarA
# [22] = 5 µg/ml, genetic background: Δrob
# [23] = 5 µg/ml, genetic background: ΔsoxS
smiles,measurement,setting,value
CN[C@@H]1[C@H](O)[C@H](NC)[C@H]2O[C@@]3(O)C(=O)C[C@@H](C)O[C@H]3O[C@@H]2[C@H]1O [Spectinomycin],promoter activity interaction Z-score,[1]; [8],-0.0967 ± 0.053
same,promoter activity interaction Z-score,[1]; [9],0.63 ± 1.1
same,promoter activity interaction Z-score,[1]; [10],-0.155 ± 0.22
same,promoter activity interaction Z-score,[1]; [11],-0.229 ± 0.36
same,promoter activity interaction Z-score,[1]; [12],0.0581 ± 0.015
same,promoter activity interaction Z-score,[1]; [13],1.75 ± 0.53
same,promoter activity interaction Z-score,[1]; [14],-0.245 ± 0.14
same,promoter activity interaction Z-score,[1]; [15],0.468 ± 0.31
same,promoter activity interaction Z-score,[1]; [16],-0.0145 ± 0.16
same,promoter activity interaction Z-score,[1]; [17],0.746 ± 1
same,promoter activity interaction Z-score,[1]; [18],-0.204 ± 0.38
same,promoter activity interaction Z-score,[1]; [19],-0.222 ± 0.034
same,promoter activity interaction Z-score,[1]; [20],0.0345 ± 0.34
same,promoter activity interaction Z-score,[1]; [21],1.39 ± 0.42
same,promoter activity interaction Z-score,[1]; [22],0.0966 ± 0.39
same,promoter activity interaction Z-score,[1]; [23],0.99 ± 0.69
same,promoter activity interaction Z-score,[2]; [8],0.174 ± 0.026
same,promoter activity interaction Z-score,[2]; [9],0.168 ± 0.75
same,promoter activity interaction Z-score,[2]; [10],0.332 ± 0.41
same,promoter activity interaction Z-score,[2]; [11],-0.125 ± 0.11
same,promoter activity interaction Z-score,[2]; [12],0.433 ± 0.052
same,promoter activity interaction Z-score,[2]; [13],0.324 ± 0.39
same,promoter activity interaction Z-score,[2]; [14],0.402 ± 0.72
same,promoter activity interaction Z-score,[2]; [15],0.018 ± 0.043
same,promoter activity interaction Z-score,[2]; [16],0.0652 ± 0.25
same,promoter activity interaction Z-score,[2]; [17],-0.102 ± 0.25
same,promoter activity interaction Z-score,[2]; [18],-0.0628 ± 0.069
same,promoter activity interaction Z-score,[2]; [19],-0.128 ± 0.04
same,promoter activity interaction Z-score,[2]; [20],0.205 ± 0.44
same,promoter activity interaction Z-score,[2]; [21],0.687 ± 1.1
same,promoter activity interaction Z-score,[2]; [22],0.305 ± 0.34
same,promoter activity interaction Z-score,[2]; [23],0.00851 ± 0.23
same,promoter activity interaction Z-score,[3]; [8],0.0396 ± 0.21
same,promoter activity interaction Z-score,[3]; [9],0.0233 ± 0.13
same,promoter activity interaction Z-score,[3]; [10],0.0237 ± 0.29
same,promoter activity interaction Z-score,[3]; [11],-0.0535 ± 0.0022
same,promoter activity interaction Z-score,[3]; [12],0.102 ± 0.093
same,promoter activity interaction Z-score,[3]; [13],-0.0481 ± 0.051
same,promoter activity interaction Z-score,[3]; [14],-0.00303 ± 0.08
same,promoter activity interaction Z-score,[3]; [15],0.208 ± 0.053
same,promoter activity interaction Z-score,[3]; [16],0.0906 ± 0.13
same,promoter activity interaction Z-score,[3]; [17],0.0124 ± 0.13
same,promoter activity interaction Z-score,[3]; [18],-0.193 ± 0.016
same,promoter activity interaction Z-score,[3]; [19],0.131 ± 0.081
same,promoter activity interaction Z-score,[3]; [20],0.33 ± 0.19
same,promoter activity interaction Z-score,[3]; [21],-0.0142 ± 0.091
same,promoter activity interaction Z-score,[3]; [22],-0.115 ± 0.2
same,promoter activity interaction Z-score,[3]; [23],0.467 ± 0.33
same,promoter activity interaction Z-score,[4]; [8],0.543 ± 0.52
same,promoter activity interaction Z-score,[4]; [9],0.58 ± 0.32
same,promoter activity interaction Z-score,[4]; [10],0.8 ± 0.87
same,promoter activity interaction Z-score,[4]; [11],0.0444 ± 0.43
same,promoter activity interaction Z-score,[4]; [12],0.46 ± 0.84
same,promoter activity interaction Z-score,[4]; [13],0.92 ± 1.9
same,promoter activity interaction Z-score,[4]; [14],1.39 ± 1.6
same,promoter activity interaction Z-score,[4]; [15],0.446 ± 0.44
same,promoter activity interaction Z-score,[4]; [16],0.634 ± 0.23
same,promoter activity interaction Z-score,[4]; [17],0.0667 ± 0.36
same,promoter activity interaction Z-score,[4]; [18],0.00624 ± 0.23
same,promoter activity interaction Z-score,[4]; [19],0.0301 ± 0.019
same,promoter activity interaction Z-score,[4]; [20],1.76 ± 0.4
same,promoter activity interaction Z-score,[4]; [21],3.2 ± 2
same,promoter activity interaction Z-score,[4]; [22],1.79 ± 0.59
same,promoter activity interaction Z-score,[4]; [23],1.52 ± 0.2
same,promoter activity interaction Z-score,[5]; [8],0.57 ± 0.013
same,promoter activity interaction Z-score,[5]; [9],0.679 ± 0.25
same,promoter activity interaction Z-score,[5]; [10],0.28 ± 0.54
same,promoter activity interaction Z-score,[5]; [11],0.0239 ± 0.071
same,promoter activity interaction Z-score,[5]; [12],1.23 ± 0.055
same,promoter activity interaction Z-score,[5]; [13],1.12 ± 1
same,promoter activity interaction Z-score,[5]; [14],0.344 ± 1.1
same,promoter activity interaction Z-score,[5]; [15],0.459 ± 0.35
same,promoter activity interaction Z-score,[5]; [16],1.05 ± 0.45
same,promoter activity interaction Z-score,[5]; [17],-0.18 ± 0.022
same,promoter activity interaction Z-score,[5]; [18],-0.207 ± 0.35
same,promoter activity interaction Z-score,[5]; [19],-0.519 ± 0.17
same,promoter activity interaction Z-score,[5]; [20],1.2 ± 0.5
same,promoter activity interaction Z-score,[5]; [21],1.72 ± 1.6
same,promoter activity interaction Z-score,[5]; [22],0.387 ± 0.033
same,promoter activity interaction Z-score,[5]; [23],0.464 ± 0.086
same,promoter activity interaction Z-score,[6]; [8],-0.101 ± 0.17
same,promoter activity interaction Z-score,[6]; [9],-0.203 ± 0.0084
same,promoter activity interaction Z-score,[6]; [10],-0.117 ± 0.15
same,promoter activity interaction Z-score,[6]; [11],-0.425 ± 0.2
same,promoter activity interaction Z-score,[6]; [12],-0.0613 ± 0.16
same,promoter activity interaction Z-score,[6]; [13],-0.366 ± 0.011
same,promoter activity interaction Z-score,[6]; [14],-0.175 ± 0.039
same,promoter activity interaction Z-score,[6]; [15],-0.141 ± 0.26
same,promoter activity interaction Z-score,[6]; [16],-0.0221 ± 0.0045
same,promoter activity interaction Z-score,[6]; [17],-0.26 ± 0.096
same,promoter activity interaction Z-score,[6]; [18],-0.323 ± 0.11
same,promoter activity interaction Z-score,[6]; [19],-0.283 ± 0.26
same,promoter activity interaction Z-score,[6]; [20],0.172 ± 0.16
same,promoter activity interaction Z-score,[6]; [21],-0.231 ± 0.12
same,promoter activity interaction Z-score,[6]; [22],-0.25 ± 0.12
same,promoter activity interaction Z-score,[6]; [23],-0.213 ± 0.14
same,promoter activity interaction Z-score,[7]; [8],0.361 ± 0.53
same,promoter activity interaction Z-score,[7]; [9],0.711 ± 0.34
same,promoter activity interaction Z-score,[7]; [10],0.221 ± 0.16
same,promoter activity interaction Z-score,[7]; [11],-0.376 ± 0.49
same,promoter activity interaction Z-score,[7]; [12],-0.382 ± 0.52
same,promoter activity interaction Z-score,[7]; [13],-0.763 ± 0.28
same,promoter activity interaction Z-score,[7]; [14],-0.313 ± 0.84
same,promoter activity interaction Z-score,[7]; [15],0.357 ± 0.55
same,promoter activity interaction Z-score,[7]; [16],-0.207 ± 0.26
same,promoter activity interaction Z-score,[7]; [17],-0.0988 ± 1.2
same,promoter activity interaction Z-score,[7]; [18],-0.56 ± 0.75
same,promoter activity interaction Z-score,[7]; [19],0.223 ± 0.16
same,promoter activity interaction Z-score,[7]; [20],0.269 ± 0.23
same,promoter activity interaction Z-score,[7]; [21],-0.244 ± 0.4
same,promoter activity interaction Z-score,[7]; [22],-0.307 ± 0.99
same,promoter activity interaction Z-score,[7]; [23],0.299 ± 0.054
